Values joined by “and” are separate entries in the source; they are usually repeats but may differ in a detail not shown here. Equal entries are not always repeated. Inconclusive results are not listed. Active and inactive are the calls of the source. Unless noted, calls come from the whole dose curve.

Tumor necrosis factor (Homo sapiens), sequence (P01375 whole entry, looked up): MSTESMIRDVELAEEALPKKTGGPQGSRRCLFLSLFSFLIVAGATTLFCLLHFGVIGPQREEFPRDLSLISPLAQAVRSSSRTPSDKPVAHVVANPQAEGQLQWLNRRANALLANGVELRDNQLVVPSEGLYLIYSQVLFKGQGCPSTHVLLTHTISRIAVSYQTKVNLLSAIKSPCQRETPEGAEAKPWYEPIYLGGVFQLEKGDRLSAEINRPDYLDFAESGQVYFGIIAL

Test system in one assay: not listed separately
As to the kind of experiment: qHTS assay for small molecule activators of the p53 signaling pathway (AID 651743; active = well fitted activation curve with a large enough effect in the signal ratio, not every such curve was filed as active; the % refers to the signal ratio; note: % of control where 0% means no effect). The following applies: HCT-116 p53RE-bla, beta-lactamase FRET ratio, 16 h; activation: stronger effect = higher value. The procedure, abridged: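 Agonist-mode quantitative HTS in HCT-116 cells carrying a p53-response-element beta-lactamase reporter; 16 h compound treatment at 37 C, then FRET substrate loading for 2 h at room temperature and fluorescence read.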
Turning to `CC(C)Oc1cccc(NC(=O)c2ccccc2C(F)(F)F)c1`, the activation was -2.47% (inactive).

Consider `O=C(Nc1ccccc1-c1ccc(Cl)cc1)c1cccnc1Cl`, for which the activation was -6.13% (inactive).

For the molecule `CCCCC(CC)COC(=O)c1ccccc1C(=O)OCC(CC)CCCC` (stereo not given), the activation was -3.4% (inactive) and 2.22% (inactive).

On to `c1cc2ccc3cccc4ccc(c1)c2c34`, for which the activation was 4.51% (inactive) and 2.05% (inactive).

As for `C=CCC1=C(C)C(OC(=O)C2C(C=C(C)C)C2(C)C)CC1=O` (stereo not given), the activation was 1.22% (inactive).

For `Nc1ccc([N+](=O)[O-])cc1`, the activation is 0.0042% (inactive).

Turning to `O=C(O)CCCOc1ccc(Cl)cc1Cl`, the activation was 3.34% (inactive).

On to `CCCCCCCCc1ccc(O)cc1`, for which the activation is 0.0262% (inactive) and -2.23% (inactive).

For `Cc1cc(O)ccc1Cl`, the activation is -0.548% (inactive).

For `Nc1ccc(Cl)cc1`, the activation is -2.94% (inactive).

For the molecule `OCCCBr`, the activation is 1.31% (inactive).

Consider `CCO/N=C(\CC)C1=C(O)CC(c2c(C)cc(C)cc2C)CC1=O` (stereo not given), for which the activation is 0.237% (inactive).

On to `O=[N+]([O-])c1c(Cl)c(Cl)cc(Cl)c1Cl`, for which the activation is -1.29% (inactive).

For `O=C(O)COc1nc(Cl)c(Cl)cc1Cl`, the activation was 1.93% (inactive).

As for `CCOP(=O)(NC(C)C)Oc1ccc(SC)c(C)c1` (stereo not given), the activation is -4.79% (inactive) and -0.487% (inactive).

Test system in a further assay: not listed separately
The assay is described as follows: qHTS assay for small molecule activators of the nuclear factor-kappa B (NF-kB) signaling pathway (AID 651749; active = well fitted activation curve with a large enough effect in the signal ratio; the % refers to the signal ratio; note: % of control where 0% means no effect). The note with it: NF-kB-bla ME-180 cells, beta-lactamase FRET ratio, 16 h; stronger effect = higher value. Summed up: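 Human ME-180 cervical cells with an NF-kB-bla construct; compounds added via 23 nL pin transfer, DMSO as vehicle; incubation 16 hr. Reporter activity measured by FRET disruption.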
In general terms: qHTS replaces the single test concentration by a dilution series.
For `CC(C)Oc1cccc(NC(=O)c2ccccc2C(F)(F)F)c1`, the activation is 1.81% (inactive).

On to `O=C(Nc1ccccc1-c1ccc(Cl)cc1)c1cccnc1Cl`, for which the activation was 0.368% (inactive).

As to `CCCCC(CC)COC(=O)c1ccccc1C(=O)OCC(CC)CCCC` (stereo not given), the activation is 0.371% (inactive) and -1.46% (inactive).

Consider `c1cc2ccc3cccc4ccc(c1)c2c34`, for which the activation is -0.548% (inactive) and 0.897% (inactive).

As for `C=CCC1=C(C)C(OC(=O)C2C(C=C(C)C)C2(C)C)CC1=O` (stereo not given), the activation is 0.983% (inactive) and 2.07% (inactive).

As to `CCCCCCCCCCCCCCCC[N+](C)(C)C`, the activation is 1.41% (inactive).

In the case of `Nc1ccc([N+](=O)[O-])cc1`, the activation is -0.186% (inactive).

In the case of `COCCOCCO`, the activation is -0.521% (inactive) and -1.09% (inactive).

Regarding `Cc1cc(O)ccc1Cl`, the activation is -0.28% (inactive).

Consider `OCCCBr`, for which the activation was -0.539% (inactive).

`O=C(O)c1cc(Oc2ccc(C(F)(F)F)cc2Cl)ccc1[N+](=O)[O-]`: the activation is -1.27% (inactive).

Take `CCO/N=C(\CC)C1=C(O)CC(c2c(C)cc(C)cc2C)CC1=O` (stereo not given): the activation is 0.436% (inactive).

For the molecule `O=[N+]([O-])c1c(Cl)c(Cl)cc(Cl)c1Cl`, the activation was -0.885% (inactive).

Turning to `O=C(O)COc1nc(Cl)c(Cl)cc1Cl`, the activation was 0.434% (inactive).

Take `CCCN(CCC)c1c([N+](=O)[O-])cc(S(N)(=O)=O)cc1[N+](=O)[O-]`: the activation is -2.96% (inactive).

Regarding `CCOP(=O)(NC(C)C)Oc1ccc(SC)c(C)c1` (stereo not given), the activation was -0.0757% (inactive) and -0.702% (inactive).

Test system in the next assay: not listed separately
The assay is described as follows: qHTS assay for small molecule disruptors of the mitochondrial membrane potential - 1 hr assay (AID 651754). For ratio change, negative = depolarisation: % is set by controls: 0 for no effect and ±100 for the full control effect. Note: nearly all actives have a fitted effect of over 35% in size. Note: potency is the fitted concentration of half-maximal effect. The note with it: series mostly up to 92.2 µM; ratio change, negative = depolarisation: at the top concentration. The procedure, abridged: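 Loss of mitochondrial potential shifts the cationic dye from red mitochondrial aggregates to green cytoplasmic monomers. Cells (HepG2) are treated with compound for 1 hr before a 30 min dye incubation at 37C.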
For the molecule `CCCCC(CC)COC(=O)c1ccccc1C(=O)OCC(CC)CCCC` (stereo not given), the “ratio change, negative = depolarisation” value was 5.09% (inactive).

On to `Nc1cccc2c(N)cccc12`, for which the Potency is 2.98 µM (active).

In the case of `Cc1cc(O)ccc1Cl`, the “ratio change, negative = depolarisation” value is -18.2% (inactive).

With `Nc1ccc(Cl)cc1`, the “ratio change, negative = depolarisation” value was 5.03% (inactive).

Regarding `Nc1ccc(Sc2ccc(N)cc2)cc1`, the “ratio change, negative = depolarisation” value is -1.94% (inactive).

With `CC(C)(c1ccc(O)cc1)c1ccc(O)cc1`, the Potency is 26.6 µM (active) and 13.3 µM (active).

For `O=[N+]([O-])c1c(Cl)c(Cl)cc(Cl)c1Cl`, the “ratio change, negative = depolarisation” value is 2.27% (inactive).

As to `CC(=O)[O][Hg][c]1ccccc1`, the Potency was 16.8 µM (active).

Test system in another assay: not listed separately
The assay is described as follows: qHTS assay for small molecule disruptors of the mitochondrial membrane potential - 5 hr assay (AID 651755). For ratio change, negative = disruption: % is set by controls: 0 for no effect and ±100 for the full control effect. Note: nearly all actives have a fitted effect of over 40% in size. Note: potency is the fitted concentration of half-maximal effect. The note with it: JC-1-type ratio dye; series mostly up to 92.2 µM; ratio change, negative = disruption: at the top concentration. Summed up:
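Seed HepG2 overnight, add compound, incubate 5 hr at 37C and 5% CO2, stain 30 min with Mito-MPS, then measure monomer (490/535 nm) and aggregate (540/590 nm) fluorescence.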
For the molecule `CN(C)[C@@H]1C(=O)C(C(N)=O)=C(O)[C@@]2(O)C(=O)C3=C(O)c4c(O)cccc4[C@@](C)(O)[C@H]3[C@H](O)[C@@H]12`, the “ratio change, negative = disruption” value is 4.9% (inactive).

Take `Nc1ccc([N+](=O)[O-])cc1O`: the Potency is 37.6 µM (active).

Regarding `CCCCC(CC)COC(=O)c1ccccc1C(=O)OCC(CC)CCCC` (stereo not given), the “ratio change, negative = disruption” value was 5.88% (inactive).

With `Nc1cccc2c(N)cccc12`, the Potency is 5.96 µM (active).

For the molecule `Cc1cc(O)ccc1Cl`, the “ratio change, negative = disruption” value is -18% (inactive).

As for `Nc1ccc(Cl)cc1`, the “ratio change, negative = disruption” value was 10.5% (inactive).

Take `Nc1ccc(Sc2ccc(N)cc2)cc1`: the “ratio change, negative = disruption” value is -3.57% (inactive).

Take `CC(C)(c1ccc(O)cc1)c1ccc(O)cc1`: the Potency was 33.5 µM (active).

In the case of `O=[N+]([O-])c1c(Cl)c(Cl)cc(Cl)c1Cl`, the “ratio change, negative = disruption” value was 7.64% (inactive).

Turning to `CC(=O)[O][Hg][c]1ccccc1`, the Potency was 13.3 µM (active).

The next assay has as its target Tumor necrosis factor (Homo sapiens) (UniProt P01375). As to the kind of experiment: qHTS assay to identify small molecules that stimulate Tumor Necrosis Factor-alpha (TNF-alpha) secretion (AID 651757; active = well fitted curve in the direction sought with a large enough effect in the signal ratio; the % refers to the signal ratio; note: 0% is about no effect). The following applies: Human cells, HTRF 665/615 ratio; series mostly up to 92.2 µM; activation (TNF-alpha secretion): at the top concentration. Summed up:
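Human monocytic THP-1 cells are plated, treated with compound and held at 37 C for 17 hrs. Labeled anti-TNF-alpha antibody mixture is then added; after 3 hr at room temperature, TR-FRET signal reports secreted TNF-alpha.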
With `CN(C)[C@@H]1C(=O)C(C(N)=O)=C(O)[C@@]2(O)C(=O)C3=C(O)c4c(O)cccc4[C@@](C)(O)[C@H]3[C@H](O)[C@@H]12`, the “activation (TNF-alpha secretion)” value is 3.66% (inactive).

Turning to `CCCCC(CC)COC(=O)c1ccccc1C(=O)OCC(CC)CCCC` (stereo not given), the “activation (TNF-alpha secretion)” value is -0.0431% (inactive).

Consider `c1cc2ccc3cccc4ccc(c1)c2c34`, for which the “activation (TNF-alpha secretion)” value is 1.87% (inactive).

In the case of `Nc1ccc([N+](=O)[O-])cc1`, the “activation (TNF-alpha secretion)” value was 0.225% (inactive).

Take `CCCCCCCCc1ccc(O)cc1`: the “activation (TNF-alpha secretion)” value is -0.266% (inactive).

Take `Cc1cc(O)ccc1Cl`: the “activation (TNF-alpha secretion)” value was 0.462% (inactive).

As to `O=C(O)C(Cl)Cl`, the “activation (TNF-alpha secretion)” value is 0.0033% (inactive).

`Nc1ccc(Cl)cc1`: the “activation (TNF-alpha secretion)” value was 0.965% (inactive).

For the molecule `OCCCBr`, the “activation (TNF-alpha secretion)” value is 0.2% (inactive).

Take `O=[N+]([O-])c1c(Cl)c(Cl)cc(Cl)c1Cl`: the “activation (TNF-alpha secretion)” value is 0.189% (inactive).

Regarding `CCOP(=O)(NC(C)C)Oc1ccc(SC)c(C)c1` (stereo not given), the “activation (TNF-alpha secretion)” value was -0.0276% (inactive).

The record behind these values is PubChem BioAssay (NCATS).
